Reference: PubChem BioAssay (EPA / NIEHS)
Records with an inconclusive call do not appear. Activity calls are given as the source filed them. The calls were made as follows: active = hit-call score of the fitted dose curve at least 0.9, where 1 is the maximum; inconclusive = response in the unintended direction; inactive = score below 0.9.

molecular target: Estrogen receptor (Homo sapiens) + Estrogen receptor beta (Homo sapiens) (UniProt P03372+Q92731); assay: OT_ER_ERaERb_1440: Odyssey Thera (OT) 24-hour HEK293T Protein-Complementation Assay for Estrogen Receptor-alpha/-beta Homodimer (AID 2283356);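 also: hits raise reporter fluorescence and both agonists and antagonists give an increase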
Sequence (P03372 whole entry, looked up, the tested form may be a part): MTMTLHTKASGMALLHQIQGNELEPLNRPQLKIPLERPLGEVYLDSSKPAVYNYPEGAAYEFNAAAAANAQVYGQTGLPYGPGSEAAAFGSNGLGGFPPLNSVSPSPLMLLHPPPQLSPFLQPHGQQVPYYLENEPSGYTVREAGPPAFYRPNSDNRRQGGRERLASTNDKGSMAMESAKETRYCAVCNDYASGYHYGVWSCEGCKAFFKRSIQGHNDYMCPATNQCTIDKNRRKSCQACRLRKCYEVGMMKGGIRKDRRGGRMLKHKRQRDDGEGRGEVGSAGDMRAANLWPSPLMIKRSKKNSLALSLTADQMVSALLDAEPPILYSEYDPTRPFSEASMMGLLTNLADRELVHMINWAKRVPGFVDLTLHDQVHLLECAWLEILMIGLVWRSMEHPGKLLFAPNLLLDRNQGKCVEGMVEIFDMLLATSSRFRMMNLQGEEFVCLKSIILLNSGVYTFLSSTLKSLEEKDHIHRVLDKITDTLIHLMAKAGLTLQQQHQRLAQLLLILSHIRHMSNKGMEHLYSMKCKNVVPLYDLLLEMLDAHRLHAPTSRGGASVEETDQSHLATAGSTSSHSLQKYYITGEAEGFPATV
Sequence (Q92731 whole entry, looked up, the tested form may be a part): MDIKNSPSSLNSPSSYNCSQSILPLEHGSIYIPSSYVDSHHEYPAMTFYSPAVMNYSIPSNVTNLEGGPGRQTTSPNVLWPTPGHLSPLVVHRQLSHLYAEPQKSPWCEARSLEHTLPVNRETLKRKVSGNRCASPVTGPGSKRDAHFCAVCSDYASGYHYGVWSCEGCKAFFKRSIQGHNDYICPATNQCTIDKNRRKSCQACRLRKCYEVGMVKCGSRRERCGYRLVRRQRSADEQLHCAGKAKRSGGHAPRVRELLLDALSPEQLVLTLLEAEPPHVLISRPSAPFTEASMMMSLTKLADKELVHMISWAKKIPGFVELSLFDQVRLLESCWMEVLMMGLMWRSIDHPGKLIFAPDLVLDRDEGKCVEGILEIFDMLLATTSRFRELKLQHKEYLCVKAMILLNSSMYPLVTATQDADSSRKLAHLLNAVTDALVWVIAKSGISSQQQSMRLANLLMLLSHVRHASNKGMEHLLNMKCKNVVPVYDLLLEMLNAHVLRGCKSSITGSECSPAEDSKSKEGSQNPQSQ
Description: OT_ER_ERaERb_1440 is a cell-based assay that uses HEK293T, a human kidney cell line, with measurements taken at 24 hours after chemical dosing in a 384-well plate.OT_ER_ERaERb_1440 is one of one assay component(s) measured or calculated from the OT_ER_ERaERb_1440 assay. It is designed to make measurements of protein fragment complementation, a form of binding reporter, as detected with fluorescence intensity signals by Protein-fragment Complementation technology.Data from the assay component OT_ER_ERaERb_1440 was analyzed into 1 assay endpoint. This assay endpoint, OT_ER_ERaERb_1440, was analyzed in the positive analysis fitting direction relative to DMSO as the negative control and baseline of activity. Using a type of binding reporter, measures of receptor for gain-of-signal activity can be used to understand the binding at the pathway-level as they relate to the gene ESR1 and ESR2. Furthermore, this assay endpoint can be referred to as a primary readout, because the performed assay has only produced 1 assay endpoint. To generalize the intended target to other relatable targets, this assay endpoint is annotated to the nuclear receptor intended target family, where the subfamily is steroidal.
Protein-fragment complementation assay, or PCA, is a method for the identification and quantification of protein-protein interactions. In the PCA, the proteins of interest ("bait" and "prey") are each covalently linked to fragments of a third protein (e.g. DHFR, which acts as a "reporter"). Interaction between the bait and the prey proteins brings the fragments of the reporter protein in close proximity to allow them to form a functional reporter protein whose activity can be measured. The OT ER alpha / ER beta assay is a heterodimer PCA of the ligand binding domain (LBD) of ER alpha (amino acids 310-547) and human ER beta (amino acids 263-489) stably expressed in HEK293T cells. […] Fluorescent signal in the basal state of the assay is very low and is primarily punctuate and cytoplasmic. Modulation of this assay is quantified as an increase in mean fluorescence intensity in the nucleus (for agonists) or in the nucleus and cytoplasm (antagonists) relative to vehicle controls, and can be quantified on a high content imaging device or a laser scanning cytometer. The latter instrument is favored for this assay because of the rapid mode of data acquisition, the ability to acquire data from the entire cell population in a well (as opposed to a fraction of the well on the high content devices) and the larger dynamic range typically achieved with this instrument. To assess sensitivity of the ER alpha/ER beta LBD assay to ligand, cells were treated with the ER agonist 17- beta-estradiol (E2) in 10-point concentration- response format for 24 hours and monitored response on a laser scanning plate cytometer (Acumen eX3; TTP Lab Tech).

| SMILES | AC50 | outcome |
| --- | --- | --- |
| CCCSP(=S)(OCC)Oc1ccc(SC)cc1 (stereo unspecified) | 24.1 µM (active) | – |
| CC(C)=CC1C(C(=O)OCc2cccc(Oc3ccccc3)c2)C1(C)C (stereo unspecified) | – | inactive |
| Oc1c(Br)cc(Br)cc1Br | – | inactive |
| N#CCCC(Br)(C#N)CBr (stereo unspecified) | 11.8 µM (active) | – |
| CCOCn1c(-c2ccc(Cl)cc2)c(C#N)c(Br)c1C(F)(F)F | 12.4 µM (active) | – |
| CC(=Cc1ccccc1)[N+](=O)[O-] | – | inactive |
| CCCCCCCCCCCCN(C)C | 73.9 µM (active) | – |
| N#CCC#N | – | inactive |
| CCOc1ccc(N)cc1 | – | inactive |
| Cc1cc(Cl)ccc1OC(C)C(=O)O (stereo unspecified) | – | inactive |
| O=C(NC(=O)c1c(F)cccc1F)Nc1cc(Cl)c(OC(F)(F)C(F)C(F)(F)F)cc1Cl (stereo unspecified) | 50.2 µM (active) | – |
| O=C(CCl)Nc1ccccc1 | – | inactive |
| O=S1(=O)OC(c2cc(Br)c(O)c(Br)c2)(c2cc(Br)c(O)c(Br)c2)c2ccccc21 | – | inactive |
| CCN(CCO)CCO | – | inactive |
| CNC(=O)O/N=C/C(C)(C)S(C)(=O)=O | – | inactive |
| O=CCCl | – | inactive |
| O=C(O)COc1ccc(Cl)cc1 | – | inactive |
| CC(O)(CS(=O)(=O)c1ccc(F)cc1)C(=O)Nc1ccc(C#N)c(C(F)(F)F)c1 (stereo unspecified) | 5.63 µM (active) | – |
| O=C(NC(=O)c1c(F)cccc1F)Nc1ccc(Cl)cc1 | – | inactive |
| CC(C)N(C(=O)CCl)c1ccccc1 | – | inactive |
| CCC[CH2][Sn]([Cl])([Cl])[CH2]CCC | – | inactive |
